Assay [1] addresses Cytochrome P450 3A4 (Homo sapiens) (UniProt P08684). Description: NVS_ADME_hCYP3A4: NovaScreen (NVS) CYP450-related Enzyme Activity (ADME) Assay for human CYP3A4 (AID 2283110). The method in brief: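 Cell-free recombinant enzyme expressed in insect cells; fluorescent substrate turnover read after 0.33 h, acetonitrile as negative control. Primary screen in duplicate at 10 uM, actives then tested in concentration series.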

For assay [2], the target named is human Beta-secretase (BACE), BACE1 (gene 23621) (UniProt P56817). The assay can be described thus: NVS_ENZ_hBACE: NovaScreen (NVS) Enzymatic Assay for human Beta-secretase (BACE) (AID 2283140).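 Note: hits are inhibitors that reduce fluorescent substrate signal versus DMSO.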 The method in brief:
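Compounds were first tested in duplicate at 25 uM, then actives in concentration series, against recombinant BACE1 from SF9 cells. Enzyme activity was measured by fluorescence intensity 1 hour after dosing, with DMSO as negative control.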

In assay [3] the target is human CYP2C9, CYP2C9 (gene 1559) (UniProt P11712). The assay can be described thus: NVS_ADME_hCYP2C9: NovaScreen (NVS) CYP450-related Enzyme Activity (ADME) Assay for human CYP2C9 (AID 2283108). The method in brief:
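Recombinant human CYP2C9 expressed in SF9 cells, fluorogenic substrate, fluorescence read 0.75 h after dosing. Chemicals first run in duplicate at 10 uM, with actives followed in concentration series; loss of signal versus acetonitrile baseline.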

Another assay concerns the target Caspase-3 (Homo sapiens) (UniProt P42574). Description: NVS_ENZ_hCASP3: NovaScreen (NVS) Enzymatic Assay for human Caspase 3 (CASP3) (AID 2283139). As for the experimental part:
NVS_ENZ_hCASP3 is a biochemical, single-readout assay that uses extracted gene-proteins from E. coli in a cell-free assay. Measurements were taken 1 hour after chemical dosing in a 96-well plate.NVS_ENZ_hCASP3 is one of one assay component(s) measured or calculated from the NVS_ENZ_hCASP3 assay. It is designed to make measurements of enzyme activity, a form of enzyme reporter, as detected with fluorescence intensity signals by Fluorescence technology.Data from the assay component NVS_ENZ_hCASP3 was analyzed into 1 assay endpoint. This assay endpoint, NVS_ENZ_hCASP3, was analyzed in the positive analysis fitting direction relative to DMSO as the negative control and baseline of activity. […] Furthermore, this assay endpoint can be referred to as a primary readout, because this assay has produced multiple assay endpoints where this one serves a enzymatic activity function. […]
Binding assays used specific radioligands (tritiated, iodinated) with non-radioactive competitive displacement ligands in agonist or antagonist protocols (as indicated) and various reference compounds and inhibitors to titrate specific binding to receptors and transporters. Most enzyme assays (CYPs, kinases, phosphatases, proteases, HDACs) used recombinant protein and specific substrates (fluorescence mostly, some colorimetric and radioactive) and inhibitors, followed by a biochemical separation of substrate and product. […]

Assay [4] concerns the target human AKT serine/threonine Kinase 1 (AKT1), AKT1 (gene 207) (UniProt P31749). Description: NVS_ENZ_hAKT1: NovaScreen (NVS) Enzymatic Assay for human AKT serine/threonine Kinase 1 (AKT1) (AID 2283138). The method in brief: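 Recombinant AKT1, specific substrate, cell-free; 1 h; fluorescence intensity/electrophoretic mobility shift. Duplicate single-point 25 uM, then singleton CRC max 50 uM. DMSO = negative control/baseline; signal loss = inhibition.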

Assay [5] concerns the target human AKT serine/threonine Kinase 2 (AKT2), AKT2 (gene 208) (UniProt P31751). Description: NVS_ENZ_hAKT2: NovaScreen (NVS) Enzymatic Assay for human AKT serine/threonine Kinase 2 (AKT2) (AID 2283141). The method in brief:
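Cell-free fluorescence/electrophoretic mobility shift readout of recombinant human AKT2 activity, 1 h after chemical dosing. Duplicate primary screen at 25 uM, then singleton concentration-response up to 50 uM; loss of signal versus DMSO baseline.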

Assay [6] has as its target human CYP2D6, CYP2D6 (gene 1565) (UniProt P10635). Description: NVS_ADME_hCYP2D6: NovaScreen (NVS) CYP450-related Enzyme Activity (ADME) Assay for human CYP2D6 (AID 2283107). In outline:
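Insect-cell recombinant enzyme + fluorogenic substrate, cell-free; 1 h incubation; fluorescence intensity readout. Acetonitrile = neg. ctrl/baseline. Single-point 10 uM, duplicate; follow-up concentration series.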

For assay [7], the target named is human Caspase 5 (CASP5), CASP5 (gene 838) (UniProt P51878). The assay can be described thus: NVS_ENZ_hCASP5: NovaScreen (NVS) Enzymatic Assay for human Caspase 5 (CASP5) (AID 2283137). In outline:
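E. coli-derived enzyme, cell-free, 2 h incubation, fluorescence intensity. 25 uM duplicate single-point; hits → concentration series to 50 uM. DMSO baseline, positive/negative controls on every plate.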

Assay [8] has as its target human Caspase 4 (CASP4), CASP4 (gene 837) (UniProt P49662). Description: NVS_ENZ_hCASP4: NovaScreen (NVS) Enzymatic Assay for human Caspase 4 (CASP4) (AID 2283143). The method in brief: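 The cell-free assay used E. coli-expressed enzyme with a fluorogenic substrate, read 2 h after dosing. Signal loss was scored versus DMSO. Screening was in duplicate at 25 uM, then singleton concentration-response up to 50 uM.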

Assay [9] addresses human Acid Phosphatase 1 (ACP1), ACP1 (gene 52) (UniProt P24666). The assay can be described thus: NVS_ENZ_hACP1: NovaScreen (NVS) Enzymatic Assay for human Acid Phosphatase 1 (ACP1) (AID 2283136). As for the experimental part: NVS_ENZ_hACP1 is a biochemical, single-readout assay that uses extracted gene-proteins from SF9 in a cell-free assay. Measurements were taken 1.5 hours after chemical dosing in a 384-well plate.NVS_ENZ_hACP1 is one of one assay component(s) measured or calculated from the NVS_ENZ_hACP1 assay. It is designed to make measurements of enzyme activity, a form of enzyme reporter, as detected with fluorescence intensity signals by Fluorescence and electrophoretic mobility shift technology.Data from the assay component NVS_ENZ_hACP1 was analyzed into 1 assay endpoint. This assay endpoint, NVS_ENZ_hACP1, was analyzed in the positive analysis fitting direction relative to DMSO as the negative control and baseline of activity. Using a type of enzyme reporter, loss-of-signal activity can be used to understand changes in the enzymatic activity as they relate to the gene ACP1. Furthermore, this assay endpoint can be referred to as a primary readout, because this assay has produced multiple assay endpoints where this one serves a enzymatic activity function. To generalize the intended target to other relatable targets, this assay endpoint is annotated to the phosphatase intended target family, where the subfamily is acid phosphatase. […]

The results in this text go back to PubChem BioAssay (EPA / NIEHS).

SMILES strings stand for the structures. Inconclusive results are not listed. Calls of active or inactive are those of the source. Rule for the calls: active = hit-call score of the fitted dose curve at least 0.9, where 1 is the maximum; inconclusive = response in the unintended direction; inactive = score below 0.9.

human CYP2D6, CYP2D6 (gene 1565), sequence (P10635 whole entry, looked up): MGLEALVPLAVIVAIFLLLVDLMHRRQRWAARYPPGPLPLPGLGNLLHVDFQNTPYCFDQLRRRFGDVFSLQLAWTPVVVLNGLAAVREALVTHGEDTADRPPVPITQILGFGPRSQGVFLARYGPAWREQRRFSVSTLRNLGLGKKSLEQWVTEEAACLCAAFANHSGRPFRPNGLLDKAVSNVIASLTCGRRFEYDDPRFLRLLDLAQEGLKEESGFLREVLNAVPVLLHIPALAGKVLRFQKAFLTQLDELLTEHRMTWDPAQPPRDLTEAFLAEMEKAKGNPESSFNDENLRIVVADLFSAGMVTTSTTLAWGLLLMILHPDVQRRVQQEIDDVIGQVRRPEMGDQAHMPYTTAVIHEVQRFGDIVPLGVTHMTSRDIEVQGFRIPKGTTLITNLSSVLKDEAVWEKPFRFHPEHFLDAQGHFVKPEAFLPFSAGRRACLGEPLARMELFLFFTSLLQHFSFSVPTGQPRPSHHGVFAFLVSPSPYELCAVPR
Cytochrome P450 3A4 (Homo sapiens), sequence (P08684 whole entry, looked up): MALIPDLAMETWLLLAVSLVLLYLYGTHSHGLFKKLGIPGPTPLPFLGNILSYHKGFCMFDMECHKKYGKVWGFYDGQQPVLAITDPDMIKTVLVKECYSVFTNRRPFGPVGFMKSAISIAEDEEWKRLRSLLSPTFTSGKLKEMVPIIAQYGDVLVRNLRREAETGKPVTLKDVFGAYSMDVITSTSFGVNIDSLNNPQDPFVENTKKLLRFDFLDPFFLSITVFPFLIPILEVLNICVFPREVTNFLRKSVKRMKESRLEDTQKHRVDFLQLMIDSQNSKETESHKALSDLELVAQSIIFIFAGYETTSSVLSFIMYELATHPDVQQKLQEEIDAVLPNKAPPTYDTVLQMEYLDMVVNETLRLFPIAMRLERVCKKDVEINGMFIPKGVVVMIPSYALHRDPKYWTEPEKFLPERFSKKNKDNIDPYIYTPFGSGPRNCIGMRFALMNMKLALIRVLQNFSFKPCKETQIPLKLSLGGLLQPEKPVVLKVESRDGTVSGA
human AKT serine/threonine Kinase 1 (AKT1), AKT1 (gene 207), sequence (P31749 whole entry, looked up): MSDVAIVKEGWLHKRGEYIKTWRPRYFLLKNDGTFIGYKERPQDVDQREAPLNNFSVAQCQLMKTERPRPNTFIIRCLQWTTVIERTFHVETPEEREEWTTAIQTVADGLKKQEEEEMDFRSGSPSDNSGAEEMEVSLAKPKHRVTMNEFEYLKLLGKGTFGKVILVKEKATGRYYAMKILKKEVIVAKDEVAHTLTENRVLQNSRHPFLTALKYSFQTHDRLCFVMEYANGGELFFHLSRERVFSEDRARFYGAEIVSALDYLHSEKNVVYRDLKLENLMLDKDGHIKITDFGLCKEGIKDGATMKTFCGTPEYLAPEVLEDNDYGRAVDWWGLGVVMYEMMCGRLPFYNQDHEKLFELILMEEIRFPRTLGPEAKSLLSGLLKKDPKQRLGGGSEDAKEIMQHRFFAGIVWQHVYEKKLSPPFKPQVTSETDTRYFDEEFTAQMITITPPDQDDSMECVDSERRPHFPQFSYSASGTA
human Beta-secretase (BACE), BACE1 (gene 23621), sequence (P56817 whole entry, looked up): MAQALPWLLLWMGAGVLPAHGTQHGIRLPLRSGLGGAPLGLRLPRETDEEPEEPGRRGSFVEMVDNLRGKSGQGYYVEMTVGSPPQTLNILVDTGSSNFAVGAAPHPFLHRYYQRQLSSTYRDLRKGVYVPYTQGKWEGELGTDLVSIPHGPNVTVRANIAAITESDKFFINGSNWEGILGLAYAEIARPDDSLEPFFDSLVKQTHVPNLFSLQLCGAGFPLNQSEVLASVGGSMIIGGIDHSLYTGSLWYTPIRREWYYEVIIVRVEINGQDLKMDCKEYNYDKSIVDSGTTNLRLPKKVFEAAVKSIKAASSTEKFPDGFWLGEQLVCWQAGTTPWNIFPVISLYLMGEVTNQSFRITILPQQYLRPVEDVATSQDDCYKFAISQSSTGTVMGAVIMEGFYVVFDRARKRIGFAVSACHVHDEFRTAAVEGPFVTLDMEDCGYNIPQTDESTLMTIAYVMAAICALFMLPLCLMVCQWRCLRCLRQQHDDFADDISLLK
human CYP2C9, CYP2C9 (gene 1559), sequence (P11712 whole entry, looked up): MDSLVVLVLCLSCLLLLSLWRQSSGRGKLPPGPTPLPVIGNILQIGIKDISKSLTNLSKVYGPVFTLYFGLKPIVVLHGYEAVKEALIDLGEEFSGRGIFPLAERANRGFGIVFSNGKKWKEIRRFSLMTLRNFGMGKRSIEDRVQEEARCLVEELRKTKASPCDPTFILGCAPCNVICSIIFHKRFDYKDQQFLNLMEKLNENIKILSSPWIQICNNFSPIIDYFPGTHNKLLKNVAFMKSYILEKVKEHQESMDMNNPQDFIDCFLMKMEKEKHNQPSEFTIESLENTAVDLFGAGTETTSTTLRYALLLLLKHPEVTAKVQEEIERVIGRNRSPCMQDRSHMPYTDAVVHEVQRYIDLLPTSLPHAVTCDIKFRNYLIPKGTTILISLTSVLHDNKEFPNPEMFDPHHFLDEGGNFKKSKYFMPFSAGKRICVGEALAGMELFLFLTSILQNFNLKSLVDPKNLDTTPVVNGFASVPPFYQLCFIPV
human Caspase 5 (CASP5), CASP5 (gene 838), sequence (P51878 whole entry, looked up): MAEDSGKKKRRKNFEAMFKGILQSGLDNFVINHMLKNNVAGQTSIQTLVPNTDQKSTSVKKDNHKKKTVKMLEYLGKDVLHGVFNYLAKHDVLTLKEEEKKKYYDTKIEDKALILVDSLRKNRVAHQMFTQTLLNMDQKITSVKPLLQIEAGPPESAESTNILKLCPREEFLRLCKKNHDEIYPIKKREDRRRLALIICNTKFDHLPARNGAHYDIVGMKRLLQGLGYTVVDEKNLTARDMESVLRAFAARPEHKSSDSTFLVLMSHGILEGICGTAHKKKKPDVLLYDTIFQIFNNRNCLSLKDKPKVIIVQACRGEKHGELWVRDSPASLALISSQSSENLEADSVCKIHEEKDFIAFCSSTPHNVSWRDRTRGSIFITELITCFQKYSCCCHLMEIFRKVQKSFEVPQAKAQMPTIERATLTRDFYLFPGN
human Caspase 4 (CASP4), CASP4 (gene 837), sequence (P49662 whole entry, looked up): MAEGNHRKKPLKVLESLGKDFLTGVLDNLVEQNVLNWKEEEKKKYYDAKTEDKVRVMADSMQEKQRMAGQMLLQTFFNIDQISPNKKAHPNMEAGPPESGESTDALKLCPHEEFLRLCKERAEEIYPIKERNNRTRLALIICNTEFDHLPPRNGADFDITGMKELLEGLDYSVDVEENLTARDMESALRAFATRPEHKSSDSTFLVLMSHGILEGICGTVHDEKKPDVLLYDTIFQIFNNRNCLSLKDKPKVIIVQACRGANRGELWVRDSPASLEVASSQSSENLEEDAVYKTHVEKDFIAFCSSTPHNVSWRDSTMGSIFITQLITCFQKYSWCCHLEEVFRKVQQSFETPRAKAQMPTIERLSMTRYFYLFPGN
human AKT serine/threonine Kinase 2 (AKT2), AKT2 (gene 208), sequence (P31751 whole entry, looked up): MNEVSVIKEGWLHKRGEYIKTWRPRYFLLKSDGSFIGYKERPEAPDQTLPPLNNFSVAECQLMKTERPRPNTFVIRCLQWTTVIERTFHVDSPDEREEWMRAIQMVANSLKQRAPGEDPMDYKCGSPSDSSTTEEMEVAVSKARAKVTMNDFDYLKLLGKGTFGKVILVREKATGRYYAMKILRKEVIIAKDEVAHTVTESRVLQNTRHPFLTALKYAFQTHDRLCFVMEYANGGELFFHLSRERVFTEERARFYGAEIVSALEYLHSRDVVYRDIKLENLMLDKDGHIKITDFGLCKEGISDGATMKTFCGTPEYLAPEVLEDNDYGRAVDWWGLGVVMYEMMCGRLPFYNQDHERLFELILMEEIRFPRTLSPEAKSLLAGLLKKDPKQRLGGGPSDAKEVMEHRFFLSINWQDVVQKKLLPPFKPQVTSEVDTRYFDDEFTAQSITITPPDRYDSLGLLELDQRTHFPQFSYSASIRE
Caspase-3 (Homo sapiens), sequence (P42574 whole entry, looked up): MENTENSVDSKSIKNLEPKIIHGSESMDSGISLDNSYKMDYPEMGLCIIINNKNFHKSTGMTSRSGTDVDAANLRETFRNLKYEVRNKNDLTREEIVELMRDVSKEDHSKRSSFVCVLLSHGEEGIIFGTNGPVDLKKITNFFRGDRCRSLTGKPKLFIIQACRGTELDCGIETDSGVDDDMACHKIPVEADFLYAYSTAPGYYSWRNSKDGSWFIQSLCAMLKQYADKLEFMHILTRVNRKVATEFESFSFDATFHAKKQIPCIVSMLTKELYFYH
human Acid Phosphatase 1 (ACP1), ACP1 (gene 52), sequence (P24666 whole entry, looked up): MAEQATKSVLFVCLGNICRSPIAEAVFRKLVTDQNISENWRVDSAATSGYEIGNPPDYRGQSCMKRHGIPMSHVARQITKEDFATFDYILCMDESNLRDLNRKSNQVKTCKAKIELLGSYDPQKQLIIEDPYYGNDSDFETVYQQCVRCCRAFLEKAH

Consider `O=C(O)Cc1cc(I)c(Oc2cc(I)c(O)c(I)c2)c(I)c1`, for which the call in assay [1] and in assay [2] was inactive.
As usually defined, the AC50 is the concentration giving half of the maximal activity seen. Regarding `CC[C@H](c1ccc(O)cc1)[C@@H](CC)c1ccc(O)cc1`, in [3], the AC50 is 0.295 µM (active).
As for `CC(O)CO` (configuration not stated), the molecule was called inactive with Caspase-3 (Homo sapiens).
With `N#C[C@@H]1CC(F)(F)CN1C(=O)CNC1CC2CCC(C1)N2c1ncccn1` (some centres not stated), the result in [4] and in [5] was inactive.
Consider `Oc1cc2ccccc2c2ccccc12`, for which the AC50 was 0.136 µM (active) in [6]; 0.235 µM (active) in assay [3]; 6.68 µM (active) in assay [1]; 6.88 µM (active) in assay [7]; 12.6 µM (active) in the assay with Caspase-3 (Homo sapiens). In [8], the call was inactive.
With `CCCCCCCCCCCCc1ccccc1S(=O)(=O)O`, the AC50 in [3] is 5.06 µM (active); in assay [4], 29.1 µM (active); in assay [2] it was 2.23 µM (active); in assay [5], 40.2 µM (active).
`CCCCCCCCOC(=O)CCCCCCCCC(=O)OCCCCCCCC`: in [4], the result was inactive.
`CCCOc1sc(C(=O)N2CCC(c3cc(CN)ccc3F)CC2)c(C)c1Br`: the figures for the AC50 in assay [3], in assay [1] and in assay [2] were 1.92 µM (active), 14.4 µM (active) and 4.17 µM (active), respectively.
On to `Nc1cccc2c(N)cccc12`, for which the AC50 is 3.62 µM (active) in assay [6], 6.16 µM (active) in assay [3], 3.13 µM (active) in assay [4] and 19.5 µM (active) in assay [2].
With `NC(=O)N(O)[C@@H]1C=C[C@H](Oc2cccc(Oc3ccc(F)cc3)c2)C1`, the results for the AC50 in assay [6] and in assay [1] were 1.16 µM (active) and 4.62 µM (active), respectively.
For `c1ccc2cc3c(ccc4ccccc43)cc2c1`, the result in assay [7] was inactive.
As for `CC(C)(C)c1ccc(O)c(C(C)(C)C)c1`, the molecule was classed as inactive in [2].
For `Cc1cc(CCN2CCN(c3nsc4ccccc34)CC2)cc2c1NC(=O)CC2(C)C`, the call in assay [6] was inactive. For the same molecule, in [3], the AC50 is 10 µM (active).
In the case of `COC(=O)CCCCC(=O)OC`, the molecule was classed as inactive in assay [2].
As to `CC#C[C@]1(O)CC[C@H]2[C@@H]3CCC4=CC(=O)CCC4=C3[C@@H](c3ccc(N(C)C)cc3)C[C@@]21C`, in assay [3], the AC50 is 4.12 µM (active).
As for `O=C(OCCOCCOC(=O)c1ccccc1)c1ccccc1`, in assay [3], the AC50 is 15.3 µM (active).
In the case of `c1ccc2c(c1)Cc1ccccc1-2`, in [2], the outcome was inactive.
Turning to `O=[N+]([O-])c1ccc(O)cc1`, the molecule was called inactive in assay [6].
Regarding `CC(=O)NC1(c2cccc(F)c2)CCN(CC[C@@]2(c3ccc(Cl)c(Cl)c3)CN(c3ccccc3)C(=O)CO2)CC1`, the AC50 in assay [6] was 2.77 µM (active); in assay [3], 6.63 µM (active); in [1], 1.78 µM (active).
In the case of `CCC(=C(c1ccc(O)cc1)c1ccc(OCCN(C)C)cc1)c1ccccc1`, the result in assay [4] was inactive. Further, the AC50 in [2] is 16.1 µM (active).
Regarding `NC(=O)N1C(=O)C(C(=O)c2cc(Cl)cs2)c2cc(F)c(Cl)cc21` (configuration not stated), the AC50 in assay [3] was 15.7 µM (active); in assay [2], 0.139 µM (active). Also, the call in assay [1] and in assay [7] was inactive.
As to `CCCCCCCCCCCCCC[N+](C)(C)C`, the AC50 in assay [6] was 3.64 µM (active); in assay [2] it was 4.96 µM (active).
On to `Cc1oc(-c2ccccc2)nc1CCOc1ccc(C[C@H](Nc2ccccc2C(=O)c2ccccc2)C(=O)O)cc1`, for which the call in assay [1] and in [8] was inactive. Moreover, the AC50 is 8.25 µM (active) in assay [7] and 1.17 µM (active) in [2].
Take `CC1=C(/C=C/C(C)=C/C=C/C(C)=C/C(=O)O)C(C)(C)CCC1`: in [6], the result was inactive.
For `COCC(C)OCC(C)O` (configuration not stated), in assay [9], the molecule was called inactive.
